An excerpt weighted towards active compounds, which were near 3.3% of everything screened.
M18AAP inhibitor = blocks P. falciparum M18 aspartyl aminopeptidase; recombinant PfM18AAP, H-Glu-NHMec fluorogenic cleavage; inhibition, % at 7.35 µM; 290,000 tested, 1.2% active;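 active means inhibition above the campaign mean inhibition over all tested compounds plus 3 SD, cut at about 28% in these data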;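 further: 0% = plate median of test compound wells and 100% = 2 mM ZnCl2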
PfGluPho inh = PfG6PD (Plasmodium falciparum) enzyme inhibition; inhibition, % at 20 µM; PfGluPho enzyme, NADPH resazurin-diaphorase fluorescence; AID 504690; 350,000 tested, 0.78% active;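 active means inhibition reaching at least a set limit at 20 µM in the primary screen, cut at about 59% in these data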;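 further: 0% = DMSO wells with substrate and 100% = DMSO wells lacking glucose-6-phosphate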
MBD2 inh = blocks human MBD2 binding to methylated DNA; Q9UBB5; TR-FRET, MBD2 binding to methylated oligonucleotide; inhibition, % at 4.4 µM; 370,000 tested, 0.31% active; in the data active means inhibition above about 13%
UHRF1 binding = blocks human UHRF1 binding to methylated DNA; Q96T88; UHRF1 binding to methylated oligo, TR-FRET; inhibition, % at 4.4 µM; 370,000 tested, 0.75% active; AID 687016; in the data active means inhibition above about 21%;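 further: UHRF1 SRA domain binding a hemimethylated CpG hairpin DNA probe; 0% = median of test compound wells and 100% = reference inhibitor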
PRMT1 FP inh = inhibitors of human PRMT1; recombinant PRMT1, activity-based probe fluorescence polarization; Q99873; inhibition, % at 2.79 µM; 370,000 tested, 1.3% active;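 active means inhibition above about 21% made by adding two undisclosed values, limit read from the data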
Target sequence (Q99873 whole entry, looked up): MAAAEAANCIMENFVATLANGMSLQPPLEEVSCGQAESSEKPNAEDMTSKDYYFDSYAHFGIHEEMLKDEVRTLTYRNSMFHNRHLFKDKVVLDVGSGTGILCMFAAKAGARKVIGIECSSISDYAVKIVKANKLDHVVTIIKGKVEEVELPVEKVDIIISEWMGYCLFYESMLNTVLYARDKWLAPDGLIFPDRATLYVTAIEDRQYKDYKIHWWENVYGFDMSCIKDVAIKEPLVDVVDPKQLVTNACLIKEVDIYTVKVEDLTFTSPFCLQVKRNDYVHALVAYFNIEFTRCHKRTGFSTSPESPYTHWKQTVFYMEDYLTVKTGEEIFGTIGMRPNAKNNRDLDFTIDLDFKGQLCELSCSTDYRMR
PfG6PD confirm = confirmation of Plasmodium falciparum G6PD inhibitors; recombinant PfGluPho, NADPH-diaphorase-resazurin fluorescence; 2,400 tested, 34% active; inhibition, % at 20 µM; shares compounds with PfGluPho inh;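 active means inhibition of at least 50% at 20 µM in any single replicate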;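 further: 0% = DMSO with substrate and 100% = DMSO lacking glucose-6-phosphate substrate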
Diaphorase 10uM = counter-screen for P. falciparum G6PD inhibitors: diaphorase inhibitors, oxidizers | inhibition, % at 20 µM | shares compounds with PfGluPho inh | 820 tested, 39% active | diaphorase-coupled resazurin reduction, fluorescence, NADPH 10 uM;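 active means average inhibition reaching 50% or more with the compound at 20 µM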;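 further: resorufin red fluorescence formed as diaphorase reduces resazurin using NADPH; 0% = DMSO with enzyme and 100% = DMSO without enzyme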
Diaphorase 30uM = counter-screen for P. falciparum G6PD inhibitors: diaphorase inhibitors, oxidizers; shares compounds with PfGluPho inh; Diaphorase/resazurin coupled assay, resorufin fluorescence, 30 uM NADPH; inhibition, % at 20 µM; 820 tested, 29% active; AID 504863;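 active means inhibition averaging 50% or more, tested at 20 µM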;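 further: 0% = DMSO with enzyme and 100% = DMSO wells lacking diaphorase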
Active calls of the source: *; · = no result given.

SMILES	M18AAP inhibitor	PfGluPho inh	MBD2 inh	UHRF1 binding	PRMT1 FP inh	PfG6PD confirm	others
O=C(CNC(c1ccccc1)c1ccccc1)Nc1ccccc1F	2.3	-21.3	1.2	-1.9	2.0	·
CCOC(=O)N1CCN(C(=O)c2cc3ccc(OC)cc3[nH]2)CC1	8.0	-2.9	7.2	7.2	1.1	·
CN1CCN(C(=S)C(=O)NCc2ccccc2)CC1	6.3	0.6	9.5	4.1	9.8	·
C=CCN1C(=O)[C@H](CC(=O)NCc2ccc(C)o2)[C@@]2(C(=O)OCC)CCCC=C12	·	·	1.6	-1.9	0.6	·
O=[N+]([O-])c1ccc(Sc2cccc3cccnc23)c([N+](=O)[O-])c1	7.9	147.7*	-10.3	-21.1	12.9	99.0*	Diaphorase 10uM=70.7*;Diaphorase 30uM=60.8*
COC(=O)C1CN(Cc2ccccc2)CCS(=O)(=O)N1Cc1ccccc1 (stereo not drawn)	·	·	-1.4	2.1	-3.0	·
COc1cccc(NC(=O)C2CC2(c2cccc(OC)c2)c2cccc(OC)c2)c1 (stereo not drawn)	9.4	111.3*	2.0	0.8	0.4	42.8
CCOn1c(=O)c(-c2cccc3ccccc23)[n+]([O-])c2ccccc21	1.1	8.8	-1.1	-0.1	3.0	·
Cc1[nH]c(-c2ccccn2)nc(=S)c1Cl	1.2	68.6*	0.7	5.8	8.4	4.9
COc1ccccc1/C=N/NC(=O)CC(=O)NCc1ccccc1	2.0	104.9*	-1.6	-3.9	0.2	86.4*	Diaphorase 10uM=92.5*;Diaphorase 30uM=81.8*
CC1(C)N=C(SCC(=O)Nc2ccc(Cl)cc2)C(c2ccccc2)=N1	15.7	-1.7	1.1	-2.5	7.5	·
CN(C)Cc1cc(O)c(CN(C)C)cc1O	27.6	78.0*	-1.2	15.1	9.2	88.0*	Diaphorase 10uM=43.2;Diaphorase 30uM=17.2
CC(COc1ccc([N+](=O)[O-])cc1Cl)CN1CCC(C(O)(c2ccccc2)c2ccccc2)CC1 (stereo not drawn)	·	·	-5.2	-0.7	-2.5	·
CCC(=O)Nc1ccc2c(c1)C(=O)N(C)[C@@H]1CC[C@@H](CC(=O)OC)O[C@H]1CO2	·	·	1.1	-0.1	-1.1	·
COc1ccc(C2C(Oc3ccccc3)C(=O)N2c2ccc(C)c(C)c2)cc1OC (stereo not drawn)	-16.1	81.3*	-8.8	-4.3	-3.9	22.7
O=C(/C=C/c1ccc2c(c1)S(=O)(=O)N(Cc1ccccc1)[C@H]2CC(=O)N1CCOCC1)N1CCOCC1	·	-15.6	2.5	-2.2	-2.4	·
O=C(O)c1ccc(NC2=C/C(=N/S(=O)(=O)c3cccs3)c3ccccc3C2=O)cc1	·	106.2*	-14.5	2.9	0.9	101.2*	Diaphorase 10uM=84.9*;Diaphorase 30uM=84.5*
COc1cc(/C=C/C(=O)/C=C(O)/C=C/c2ccc(O)c(OC)c2)ccc1O	·	12.3	0.1	1.3	·	·
O=C(Cc1cccc2ccccc12)N/N=C/c1ccc(Sc2nc3ccccc3s2)o1	5.7	74.2*	-2.6	1.1	-2.0	5.8
O=C(Nc1ccc(Cl)cc1)Nc1ccccc1C(=O)N1CCCC1	·	·	-4.4	-4.3	-1.8	·
Cc1ccc(NC(=O)c2cc(N3C(=O)C=CC3=O)ccc2Cl)cc1C	8.4	77.3*	4.2	1.3	17.7	80.6*	Diaphorase 10uM=0.4;Diaphorase 30uM=-7.6
Cc1cccc(C(=O)Nc2sc3c(c2C(=O)O)CCCC3)c1	-8.1	80.0*	5.0	0.3	0.2	53.4*	Diaphorase 10uM=46.9;Diaphorase 30uM=29.0
CCCCn1c(SCC(=O)c2ccc3c(c2)NC(=O)CO3)nc2cc(S(N)(=O)=O)ccc21	6.4	60.6*	1.7	0.9	1.9	28.1
CSc1ccc(C(=S)N2CCN(C)CC2)cc1	-0.9	49.5	3.3	13.4	18.7	·
COc1ccc(CN(C)S(=O)(=O)c2nnc(NC(=O)c3cccc(OC)c3)s2)cc1	2.7	95.6*	1.3	-1.7	-3.2	62.4*	Diaphorase 10uM=55.9*;Diaphorase 30uM=60.2*
SMILES	M18AAP inhibitor	PfGluPho inh	MBD2 inh	UHRF1 binding	PRMT1 FP inh	PfG6PD confirm	others
CCOc1ccc2nc3cc(NCc4ccc(OC)cc4)ccc3c(N)c2c1	17.4	67.2*	·	·	·	29.8
CC(OC(=O)Cn1[nH]c(=O)c2ccccc2c1=O)C(=O)Nc1cccc(Cl)c1 (stereo not drawn)	·	-6.5	-0.6	-2.1	-4.8	·
O=C(N/N=C/c1ccc(C(=O)O)cc1)C(=O)N1CCCCCC1	-5.0	-9.9	2.1	-0.6	-1.5	·
Cc1[nH]c2ccccc2c1/C=N/Nc1ccccn1	2.0	·	-1.0	-1.0	1.9	·
O=C(O)CN1C(=O)/C(=C\c2cc(Br)ccc2OCc2ccccc2Cl)SC1=S	10.6	-39.5	-0.5	-1.6	13.0	·
CC(=O)Oc1cc2c(c3ccccc13)CCC2=O	·	4.0	-6.0	-2.0	0.3	·
Cc1cccc(NC(=O)Nc2nc3ncccn3c2-c2ccccc2)c1	·	·	-2.0	-3.4	-1.0	·
CCCCCCc1nc(C(N)=O)c2[nH]c(=O)n(-c3ccccc3F)c2n1	3.6	-1.9	·	·	·	·
CCc1csc(N2[C@H](CN(CCOC)S(=O)(=O)c3ccccc3[N+](=O)[O-])[C@H](c3ccccc3)[C@@H]2CO)n1	·	·	4.0	2.5	1.9	·
COc1ccc(C(C(=O)NCc2ccc(F)cc2)N(Cc2cccnc2)C(=O)c2snc(C(N)=O)c2N)cc1 (stereo not drawn)	-1.0	4.4	0.8	0.0	2.8	·
Cc1cc([N+](=O)[O-])nn1CCCC(=O)Nc1sc2c(c1C(N)=O)CCCC2	9.1	67.0*	-0.2	1.1	6.4	31.7
Cc1ccccc1OCc1nc2ccc(S(=O)(=O)N3CCOCC3)cc2[nH]1	-18.6	63.8*	0.0	-2.0	5.4	28.3
COc1cccc(CNc2ccc(N3CCCCC3)cc2)c1OC	8.3	51.9	1.2	-4.8	2.5	·
COC(=O)[C@]12C[C@H](CC(=O)NCc3cccc(C(F)(F)F)c3)C(=O)N(CCc3ccc(OC)c(OC)c3)C1=C[C@H](C1CCCC1)O[C@@H]2C	·	·	-3.3	-2.0	-3.4	·
CCN1C(=O)/C(=C/c2cccs2)N(C)C1=S	4.6	7.6	1.2	-1.6	-1.4	·
O=c1c2ccccc2nc(-c2ccco2)n1/N=C/c1ccccc1O	1.4	-8.7	-0.6	-3.8	2.8	·
Cc1ccccc1NC(=O)[C@@H]1CCCN1S(=O)(=O)c1cccc2cccnc12	·	·	4.9	-3.8	-7.1	·
COC(=O)[C@H](C)NC(=O)[C@@H]1CC=C[C@@H]2CCN(CCc3ccccc3)C(=O)[C@@H]21	·	·	0.8	1.7	-3.0	·
Cc1ccc(Nc2cc(C)c(O)c(C)c2)cc1	12.7	107.3*	-1.0	-0.2	3.3	69.3*	Diaphorase 10uM=61.7*;Diaphorase 30uM=28.0
COc1c(C)cccc1C(=O)Nc1ccc(N2CCOCC2)c(Cl)c1	3.6	68.3*	2.1	-3.1	-1.4	38.7

Screens (PubChem BioAssay)
